Hit rate of the full screen: of about 96,000 compounds, about 20,000 (21%) were called active. Only a sample is shown. A number with no mark means an inactive call.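 Rule for the calls: active = CYP2C19 inhibition above a set limit at 5 µM in the primary screen (cut at about 50% in these data); inactive = the rest.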
What follows are molecules tested against Cytochrome P450 2C19 (Homo sapiens) (UniProt P33261) (assay: blockers of cytochrome P450 2C19 activity – biochemical, luminescence, ADME assay, primary screen (AID 778;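 note: plate controls were negative control wells for no effect and 2.5 mM tranylcypromine positive control for full effect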)). Details: CYP2C19 Supersomes, luciferin-H EGE luminescence, 30 min; at 5 µM; hits give high values.
Chain of Cytochrome P450 2C19 (Homo sapiens) (P33261 whole entry, looked up): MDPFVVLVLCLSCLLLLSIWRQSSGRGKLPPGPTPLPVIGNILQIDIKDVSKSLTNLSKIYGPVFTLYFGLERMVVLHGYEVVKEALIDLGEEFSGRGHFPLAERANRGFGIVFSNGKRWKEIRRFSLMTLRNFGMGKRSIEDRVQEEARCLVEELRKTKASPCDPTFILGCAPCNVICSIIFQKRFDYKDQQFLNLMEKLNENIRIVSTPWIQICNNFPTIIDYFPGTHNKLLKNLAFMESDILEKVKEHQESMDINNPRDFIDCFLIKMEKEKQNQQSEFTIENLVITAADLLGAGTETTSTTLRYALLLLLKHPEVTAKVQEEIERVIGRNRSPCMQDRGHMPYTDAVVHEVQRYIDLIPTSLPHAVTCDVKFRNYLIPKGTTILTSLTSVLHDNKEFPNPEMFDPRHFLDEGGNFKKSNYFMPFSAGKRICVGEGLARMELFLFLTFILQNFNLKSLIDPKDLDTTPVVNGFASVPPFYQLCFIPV

First: CN(c1ccccc1)c1ccc(/C=c2\s/c(=C(/C#N)C(=O)C(C)(C)C)n(Cc3ccco3)c2=O)cc1
Second: Cc1ccccc1NC(=O)c1cnn(-c2ccccc2)c1NC(=O)c1ccco1
The inhibition of the first is higher: 5.4% for the first, -2.6% for the second.

Going from `Cn1c(-c2sc3cc(C(F)(F)F)cnc3c2-c2ccccc2)n[nH]c1=S` to `FC(F)(F)c1cc(-c2cccs2)nc(NCc2ccco2)n1`, the inhibition falls from 47.3% to 20.5%.

Going from `FC(F)(F)c1cc(-c2ccco2)nc(N2CCOCC2)n1` to `CCOc1cc(N2CCOCC2)c(OCC)cc1NC(=O)COc1cccc2cccnc12`, the inhibition rises from -16.1% to 3.8%.

First: COCCNC(=O)C(c1ccc(C)o1)N(Cc1cccs1)C(=O)c1snc(C(N)=O)c1N (centres undefined)
Second: COCCn1c(=S)[nH]c2cc(C(=O)NCCc3ccc(OC)c(OC)c3)ccc2c1=O
The inhibition of the first is lower: 2.1% for the first, 17.7% for the second.

Compared with `O=C(CCN1C(=O)COc2ccccc21)NCCCN1CCN(c2ccc(F)cc2)CC1`, `Cc1ccc(CNC(=O)CCNC(=O)Cn2ccc3ccccc3c2=O)cc1` is higher in inhibition: -10.1% for the first, 17.4% for the second.

First: CCOC(=O)c1cnc(-n2nc(C)cc2C)nc1-n1nc(C)cc1C
Second: CCOC(=O)N1CCC(O)(c2cc(C)c(C)cc2C)CC1
The inhibition of the first is lower: 5.2% for the first, 43.5% for the second.

First: CCc1nnc(NC(=O)c2ccc(S(=O)(=O)NC3CCCCC3)cc2)s1
Second: O=C(O)c1ccc(NC(=O)C2CCCCC2)cc1
The inhibition of the first is higher: 14.5% for the first, -21.5% for the second.

Going from `O=C(NNS(=O)(=O)c1ccc(Cl)cc1)C1CCN(Cc2ccccc2)CC1` to `Cc1ccc(S(=O)(=O)N(C)CC(=O)N2CCc3ccccc32)cc1`, the inhibition rises from 6% to 9.1%.

Going from `CCCc1[nH]nc2c1C(c1ccc(OC(=O)c3ccco3)cc1)C(C#N)=C(N)O2` (centres undefined) to `C=CCOC(=O)C1=C(C)NC(SCC(=O)OCC)=C(C#N)C1c1ccc(C)cc1` (centres undefined), the inhibition falls from 43.8% to 33.7%.

Compared with `Cc1c(C#N)c2ncn(CC#N)c(=O)c2n1-c1ccccc1`, `Cc1c(C#N)c(NC(=O)c2ccccc2)n(Cc2ccccc2)c1C` is higher in inhibition: -12.1% for the first, 22.6% for the second.

First: C=CCn1c(COc2cccc3cccnc23)nnc1SCC(=O)OC
Second: COc1cccc(Nc2ncccc2C(=O)O)c1
The inhibition of the first is higher: 26.2% for the first, -9.2% for the second.

Compared with `CN(C)Cc1c(C#N)c2ccccc2n1C`, `CCn1c(=O)cc(O)c2ccccc21` is lower in inhibition: -0.3% for the first, -18.1% for the second.

Compared with `Clc1ccc(CSc2nnc(/C=C/c3ccccc3)o2)c(Cl)c1`, `c1ccc(-c2nnc3n2NC(c2ccc4c(c2)OCO4)S3)cc1` (centres undefined) is higher in inhibition: 1.6% for the first, 28.9% for the second.

Going from `O=c1[nH]nc(CSCc2ccccc2Cl)[nH]1` to `Cn1cnc2c1c(=O)n(Cc1c(Cl)cccc1Cl)c(=O)n2C`, the inhibition rises from 1.4% to 49.5%.

Compared with `COC(=O)CCSc1cc([N+](=O)[O-])cc2c1c(C1OCCS1)nn2-c1ccccc1` (centres undefined), `COC(=O)CN1C(C)=Nc2ccc(Br)cc2C1c1ccccc1` (centres undefined) is higher in inhibition: 8.6% for the first, 43.4% for the second.

Compared with `Cc1ccc(Nc2nc(C)cc(C)c2C(N)=O)cc1`, `Cc1ccc(-n2ncc3c(Nc4cccc(C(=O)O)c4)ncnc32)cc1` is lower in inhibition: 7.6% for the first, -20% for the second.

Going from `O=C1c2oc3ccccc3c(=O)c2C(c2cccc(O)c2)N1c1ccccn1` (centres undefined) to `O=C1c2oc3ccc(Br)cc3c(=O)c2C(c2cccc(F)c2)N1CCO` (centres undefined), the inhibition rises from 38.4% to 40.4%.

Going from `COc1ccc(CCN2C(=O)c3[nH]nc(-c4ccccc4O)c3C2c2ccc(C)cc2)cc1OC` (centres undefined) to `COc1ccc(NC(=O)ON=C2c3ccccc3-c3ccccc32)cc1`, the inhibition falls from 21.1% to 11.6%.

Going from `c1csc(-c2cn3c(n2)SCC3)c1` to `Cc1cc2cc(CN(Cc3cccs3)Cc3nnnn3CC3CCCO3)c(=O)[nH]c2cc1C` (centres undefined), the inhibition rises from -13.7% to 34.3%.

Compared with `CC(C)C(C(=O)NC1CCCCC1)N(CC1CCCO1)C(=O)CNS(=O)(=O)c1ccc(F)cc1` (centres undefined), `CCC(=O)Nc1ccc(C(=O)Nc2ccc3c(c2)C(=O)N(CC2CCCO2)C3=O)cc1` (centres undefined) is higher in inhibition: -10.8% for the first, -1% for the second.

First: CCn1c(SC)nc(O)c(C(c2ccc(OC)c(O)c2)c2c(O)nc(SC)n(CC)c2=O)c1=O
Second: COc1ccc(Cl)cc1NC(=O)c1oc(C)nc1C
The inhibition of the first is higher: -2.9% for the first, -9% for the second.

Compared with `CC1CC(C)CN(CC(=O)N2c3ccccc3CCc3ccccc32)C1` (centres undefined), `O=C(CN1C(=O)c2ccccc2S1(=O)=O)N1CCc2ccccc21` is lower in inhibition: 24.7% for the first, -7.4% for the second.

Compared with `CCOC(=O)CCC(=O)OCC(=O)NC(C)C1CC2CCC1C2` (centres undefined), `CCOC(=O)CN1CC23C=CC(O2)C(C(=O)Nc2ccc(F)cc2)C3C1=O` (centres undefined) is higher in inhibition: 10.6% for the first, 40.7% for the second.

Compared with `CNC(=O)CN1C(=O)c2ccccc2S1(=O)=O`, `O=C(CC1Nc2ccccc2NC1=O)Nc1ccccc1` (centres undefined) is higher in inhibition: -9.3% for the first, 2.9% for the second.

Compared with `COc1ccc(-n2ncc3c(N4CCc5ccccc54)ncnc32)cc1`, `CCOc1ccc2[nH]c(=O)c(CN(Cc3nnnn3Cc3ccccc3)CC3CCCO3)cc2c1` (centres undefined) is higher in inhibition: -2.2% for the first, 8.7% for the second.

First: Cc1n[nH]c(=S)n1/N=C/c1ccc(Br)o1
Second: COC(=O)c1oc2ccc(Br)cc2c1NC(C)=O
The inhibition of the first is lower: -3.6% for the first, 14.7% for the second.

Going from `CCC(Sc1nncn1C)C(=O)Nc1nnc(-c2ccc(Cl)cc2)s1` (centres undefined) to `CCN(CC)c1ccc(NC(=O)c2ccc(Cl)nc2)cc1`, the inhibition falls from 17.4% to 7.7%.

Going from `CCOc1cc2[nH]c(=S)n(CCCN3CCCC3=O)c(=O)c2cc1OCC` to `CN1CCN(Cc2nc3c(c(=O)n(C)c(=O)n3C)n2Cc2cccc3ccccc23)CC1`, the inhibition falls from 6.7% to -17.1%.

First: O=C(O)C1CCCCC1C(=O)Nc1ccc(Cl)cc1 (centres undefined)
Second: O=C(O)CCCC(=O)Nc1ccccc1-n1ccnc1
The inhibition of the first is higher: 29.9% for the first, -4.7% for the second.

Going from `C[N+](C)(C)CCNC(=O)c1c(O)c2c([nH]c1=O)CCCC2` to `O=C(O)[C@@H]1CCCN1c1ncnc2sc3c(c12)CCC3`, the inhibition falls from 7.7% to 6.9%.

Compared with `O=P(O)(CP(=O)(c1ccccc1)c1ccccc1)c1ccccc1O`, `CCOCCOCCC(C(=O)O)P(=O)(c1ccccc1)c1ccccc1` (centres undefined) is lower in inhibition: 22.6% for the first, -2.4% for the second.

Going from `O=C1CC(c2cccc(Br)c2)C2=C(CCCC2=O)N1` (centres undefined) to `Nc1c(C(=O)NCc2ccccc2)sc2nc3c(cc12)C(=O)CCC3`, the inhibition falls from 11.9% to -16.5%.

First: CSc1ccc(Cl)c(C(=O)OCC(=O)N2CC(C)OC(C)C2)c1 (centres undefined)
Second: CCCCC(=O)N/N=C(\C)CC(=O)Nc1cc(Cl)ccc1OC
The inhibition of the first is higher: 12.4% for the first, 6.1% for the second.

Going from `Cc1cc(N)n2nc(-c3ccc(C(C)(C)C)cc3)cc2n1` to `CCC(C)(C)n1nnnc1CN1CCN(c2nc3ccc(C)cc3cc2C#N)CC1`, the inhibition falls from 26.1% to 0.3%.

Going from `O=C(CNC(=O)Cc1ccccc1)NCC(=O)OCC(=O)c1ccccc1Cl` to `CCNC(=S)NNC(=O)Cc1ccccc1`, the inhibition rises from 1.6% to 18.2%.

First: CC(C)(C)n1nnnc1C(c1cccs1)N(Cc1cccnc1)CC1CCCO1 (centres undefined)
Second: CC(=O)c1cccc(S(=O)(=O)N2CCC(n3nnc4cc(F)ccc43)CC2)c1
The inhibition of the first is lower: 31.5% for the first, 43.1% for the second.

Going from `COc1ccc(N(Cc2cc3cc(OC)ccc3[nH]c2=O)S(C)(=O)=O)cc1` to `O=S(=O)(c1cccc(-c2nnc(SC(F)F)n2-c2ccccc2)c1)N1CCCCC1`, the inhibition rises from 18.7% to 41.6%.

Compared with `CC(=O)c1c(C)c[nH]c1C`, `O=C(NCc1ccco1)c1nc2ncccn2n1` is higher in inhibition: -14.8% for the first, -0.7% for the second.

Compared with `CCSC1(SCC)N=C(N)C2(C#N)C(c3ccccc3)NC(C)=CC12C#N` (centres undefined), `CC(C)CNC(=S)NNC(=O)c1ccccc1OC(F)F` is higher in inhibition: 16.1% for the first, 16.6% for the second.

`O=C(CCl)NNc1cccc(Cl)n1` was tested, and the inhibition was 6.7%.

For `FC(F)(F)c1cc(-c2ccco2)nc(NCc2ccc(Cl)cc2)n1`, the inhibition was 57% (active).
For `c1ccc2c(c1)OCC(c1nn3cnnc3s1)O2` (centres undefined), the inhibition was 74.8% (active).
For `CCOC1CCCCC1NS(=O)(=O)c1ccc(Cl)cc1` (centres undefined), the inhibition was 69.5% (active).
`C=CCOC(=O)C1=C(C)OC(N)=C(C#N)C1c1ccc(F)cc1` (centres undefined) was tested, and the inhibition was 75.2% (active).
`Cc1cc(OCCOc2cccc3cccnc23)c(C)cc1Cl` was tested, and the inhibition was 73.2% (active).
In the case of `S=c1[nH]nc(CSCc2ccc(Cl)cc2Cl)n1-c1ccccc1`, the inhibition is reported as 64.8% (active).
`COCCN1C(=O)c2oc3c(C)cc(C)cc3c(=O)c2C1c1cccc(O)c1` (centres undefined) was tested, and the inhibition was 70.6% (active).
In the case of `COC(=O)c1ccc(C2C(Oc3ccccc3C)C(=O)N2CCc2ccc(OC)c(OC)c2)cc1` (centres undefined), the inhibition is reported as 65.2% (active).
In the case of `O=S(=O)(Cc1cc(Sc2ccccc2)nc(-c2ccccc2)n1)c1ccccc1`, the inhibition is reported as 50.5% (active).
In the case of `O=C(CSCc1ccccc1)N1CCc2ccccc21`, the inhibition is reported as 51.6% (active).
With `O=C1c2ccccc2S(=O)(=O)N1CC(O)Cn1c2ccccc2c2ccccc21` (centres undefined) the inhibition was 73.4% (active).
For `O=C(Nc1cnn(Cc2ccc(Cl)cc2)c1)C1CCCC1`, the inhibition was 84.8% (active).
In the case of `CN(C)Cc1ccccc1C1(O)c2ccccc2CSc2ccccc21` (centres undefined), the inhibition is reported as 67.5% (active).
For `O=C(CCN1c2ccccc2Sc2ccccc21)Nc1ccccc1`, the inhibition was 80.2% (active).
In the case of `Cc1cc(C)c2cc(CN(Cc3cccs3)Cc3nnnn3CC3CCCO3)c(=O)[nH]c2c1` (centres undefined), the inhibition is reported as 84.5% (active).
`COc1ccc2[nH]c(=O)c(CN(Cc3nnnn3CCc3ccccc3)CC3CCCO3)cc2c1` (centres undefined) was tested, and the inhibition was 77.7% (active).
`COC(=O)C1=C(C)N(C)C(C)=C(C(=O)OC)C1c1cccc(Br)c1` was tested, and the inhibition was 79.2% (active).
In the case of `Cc1occc1C(=O)NNC(=S)NCC(C)C`, the inhibition is reported as 74.6% (active).
With `O=S(=O)(c1cccc(S(=O)(=O)N2CCC(n3nnc4ccccc43)CC2)c1)N1CCCCC1` the inhibition was 94.7% (active).
With `COc1ccc(Cl)cc1NC(=O)CN(C)C(=O)CNC(=O)C12CC3CC(CC(C3)C1)C2` the inhibition was 67.9% (active).
